We go through 39 compounds from the supplement of paper PMC12669032.

The test system of the first assay is Escherichia coli IAI1. Nature of the assay: growth AUC relative to DMSO control (median of replicates) (fraction); higher = more growth (less inhibition), active = hit call of the paper. Particulars: 20 µM; 24 h;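 active = AUC reduced over 20% with Padj below 0.05 in at least 2 of 3 replicates; inactive = otherwise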. The essentials: (§1)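 Area under the growth curve was normalised to the plate median of solvent-only wells, except on the industrial chemical plate, where row and column medians were used. Curves came from gut bacterial monocultures grown anaerobically at 37 °C in mGAM with 20 µM compound (1% DMSO), starting at OD600 0.05 and read at OD600 every hour for 24 h. The minimum OD of each curve was set to 0, and values are medians of three biological replicates grown on separate days.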
Consider `C#CCOC(=O)[C@@H](C)Oc1ccc(Oc2ncc(Cl)cc2F)cc1`, for which the “growth AUC” value is 0.987 (inactive).
Still for that read-out and setting: next, `c1ccc2cc3c(ccc4ccccc43)cc2c1`: 0.994 (inactive); `CN(C)C=O`: 1.03 (inactive).
On the same count and under the same terms, with `COc1nc(N)nc(NC(C)(C)C)n1` the figure was 0.98 (inactive); with `Cc1ccc(Cl)cc1`, 1.05 (inactive); with `O=C(O)Cc1c(Cl)ccc(Cl)c1Cl`, 0.999 (inactive).
Consider `O=c1oc(-c2ccccc2)nc2ccccc12`, for which the “growth AUC” value is 0.946 (inactive).
Still for that read-out and setting: with `COC(=O)c1cccc(C)c1S(=O)(=O)NC(=O)Nc1nc(OCC(F)(F)F)nc(N(C)C)n1` the figure was 0.997 (inactive); with `COc1cc(OC)nc(NC(=O)NS(=O)(=O)Nc2ccccc2C(=O)N(C)C)n1`, 0.992 (inactive).
In the case of `O=S(Cc1ccc(Cl)cc1)c1ccc(Cl)cc1` (stereo not drawn), the “growth AUC” value is 0.981 (inactive).
The same measure, in the same setting: with `CCOc1ccc2c(c1)C(C)=CC(C)(C)N2` the figure was 0.986 (inactive).
Same read-out and setting: next, `CC(C)COC(=O)COc1cc(Cl)c(Cl)cc1Cl`: 0.998 (inactive).
Consider `CN(C)C(=O)Nc1cc(C(C)(C)C)on1`, for which the “growth AUC” value is 1.01 (inactive).
Still for that read-out and setting: with `C=CCc1ccc(OC)c(OC)c1` the figure was 1.04 (inactive); with `CCNc1nc(NCC)nc(OC)n1`, 0.975 (inactive); with `CCOC(=O)c1nc(C(Cl)(Cl)Cl)n(-c2ccc(Cl)cc2Cl)n1`, 1.01 (inactive).
Turning to `Oc1ccc2ccccc2c1N=Nc1ccccc1`, the “growth AUC” value is 1.01 (inactive).
The same measure, in the same setting: next, `O=C(Nc1ccc(Cl)cc1C(O)c1ccccc1)c1ccncc1` (stereo not drawn): 0.958 (inactive); `CSC(=O)c1cccc2nnsc12`: 0.981 (inactive); `Cc1ccc2c(c1)[C@H](Nc1nc(N)nc(C(C)F)n1)[C@@H](C)C2` (stereo partly drawn): 1.02 (inactive).
The same measure, in the same setting: next, `CCOC(=O)c1cnn(C)c1S(=O)(=O)NC(=O)Nc1nc(OC)cc(OC)n1`: 1.01 (inactive); `C/C=C/C(=O)Oc1c(C(C)CCCCCC)cc([N+](=O)[O-])cc1[N+](=O)[O-]` (mixture of isomers): 0.985 (inactive).
Same read-out and setting: with `CCOC(=O)C(C)N(C(=O)c1ccccc1)c1ccc(Cl)c(Cl)c1` (stereo not drawn) the figure was 0.991 (inactive).
As for `COC(=O)c1c(Cl)ccc(Cl)c1OC`, the “growth AUC” value is 1.03 (inactive).
The same measure, in the same setting: next, `c1ccc(Sc2ccccc2)cc1`: 0.967 (inactive); `O=C(O)Cc1c[nH]c2ccccc12`: 1.02 (inactive).
The same measure, in the same setting: next, `Cc1cc(C)c(C2=C(O)C3(CCCC3)OC2=O)c(C)c1`: 1.01 (inactive).
Same read-out and setting: with `CC(=O)Oc1c(Cl)c(Cl)c(Cl)c(Cl)c1Cl` the figure was 0.808 (inactive).
As for `CCNc1nc(NC(C)CC)nc(OC)n1` (stereo not drawn), the “growth AUC” value was 0.994 (inactive).
On the same count and under the same terms, with `COc1cc(OC)nc(NC(=O)NS(=O)(=O)Nc2ccccc2C(=O)C2CC2)n1` the figure was 0.978 (inactive).
Still for that read-out and setting: next, `CCCCC(CC)COC(=O)COc1cc(Cl)c(Cl)cc1Cl` (stereo not drawn): 1.03 (inactive).
Still for that read-out and setting: next, `CSc1nnc(C(C)(C)C)c(=O)n1/N=C/C(C)C`: 0.979 (inactive).
Take `CC[N+](CC)(CC(=O)Nc1c(C)cccc1C)Cc1ccccc1.O=C([O-])c1ccccc1`: the “growth AUC” value was 1.04 (inactive).
As to `CCCCOCCOCCOCc1cc2c(cc1CCC)OCO2`, the “growth AUC” value is 1 (inactive).
Regarding `CC(C)N(C(=O)CS(=O)(=O)[O-])c1ccc(F)cc1.[Na+]`, the “growth AUC” value is 0.984 (inactive).
Same read-out and setting: next, `CN(C)C(=O)Nc1ccc(Oc2ccc(Cl)cc2)cc1`: 0.938 (inactive).
Still for that read-out and setting: with `[S]` the figure was 0.963 (inactive); with `COC(=O)c1csc(C)c1S(=O)(=O)NC(=O)n1nc(OC)n(C)c1=O`, 0.971 (inactive); with `COc1c(Cl)ccc(Cl)c1C(=O)O`, 0.986 (inactive).

The subject of a further assay is Eubacterium rectale. The assay is described as above. The settings on record: 20 µM; 24 h. The method in brief:
as §1
In the case of `C#CCOC(=O)[C@@H](C)Oc1ccc(Oc2ncc(Cl)cc2F)cc1`, the “growth AUC” value was 0.982 (inactive).
The same measure, in the same setting: next, `c1ccc2cc3c(ccc4ccccc43)cc2c1`: 1.08 (inactive); `CN(C)C=O`: 0.998 (inactive).
Still for that read-out and setting: with `COc1nc(N)nc(NC(C)(C)C)n1` the figure was 0.976 (inactive).
For the compound `Cc1ccc(Cl)cc1`, the “growth AUC” value was 0.962 (inactive).
Same read-out and setting: with `O=C(O)Cc1c(Cl)ccc(Cl)c1Cl` the figure was 0.96 (inactive); with `O=c1oc(-c2ccccc2)nc2ccccc12`, 0.948 (inactive); with `COC(=O)c1cccc(C)c1S(=O)(=O)NC(=O)Nc1nc(OCC(F)(F)F)nc(N(C)C)n1`, 0.963 (inactive).
On the same count and under the same terms, with `COc1cc(OC)nc(NC(=O)NS(=O)(=O)Nc2ccccc2C(=O)N(C)C)n1` the figure was 0.972 (inactive); with `O=S(Cc1ccc(Cl)cc1)c1ccc(Cl)cc1` (stereo not drawn), 1.09 (inactive); with `CCOc1ccc2c(c1)C(C)=CC(C)(C)N2`, 1.06 (inactive).
On to `CC(C)COC(=O)COc1cc(Cl)c(Cl)cc1Cl`, for which the “growth AUC” value is 1.02 (inactive).
The same measure, in the same setting: next, `CN(C)C(=O)Nc1cc(C(C)(C)C)on1`: 0.949 (inactive); `C=CCc1ccc(OC)c(OC)c1`: 1 (inactive); `CCNc1nc(NCC)nc(OC)n1`: 1 (inactive).
As to `CCOC(=O)c1nc(C(Cl)(Cl)Cl)n(-c2ccc(Cl)cc2Cl)n1`, the “growth AUC” value is 0.961 (inactive).
Take `Oc1ccc2ccccc2c1N=Nc1ccccc1`: the “growth AUC” value is 0.983 (inactive).
Still for that read-out and setting: with `O=C(Nc1ccc(Cl)cc1C(O)c1ccccc1)c1ccncc1` (stereo not drawn) the figure was 1.12 (inactive); with `CSC(=O)c1cccc2nnsc12`, 1.03 (inactive); with `Cc1ccc2c(c1)[C@H](Nc1nc(N)nc(C(C)F)n1)[C@@H](C)C2` (stereo partly drawn), 0.91 (inactive).
`CCOC(=O)c1cnn(C)c1S(=O)(=O)NC(=O)Nc1nc(OC)cc(OC)n1`: the “growth AUC” value was 1.08 (inactive).
Turning to `C/C=C/C(=O)Oc1c(C(C)CCCCCC)cc([N+](=O)[O-])cc1[N+](=O)[O-]` (mixture of isomers), the “growth AUC” value was 0.665 (active).
Same read-out and setting: with `CCOC(=O)C(C)N(C(=O)c1ccccc1)c1ccc(Cl)c(Cl)c1` (stereo not drawn) the figure was 1.04 (inactive); with `COC(=O)c1c(Cl)ccc(Cl)c1OC`, 0.969 (inactive).
Still for that read-out and setting: next, `c1ccc(Sc2ccccc2)cc1`: 1.02 (inactive); `O=C(O)Cc1c[nH]c2ccccc12`: 1.02 (inactive).
On the same count and under the same terms, with `Cc1cc(C)c(C2=C(O)C3(CCCC3)OC2=O)c(C)c1` the figure was 0.996 (inactive); with `CC(=O)Oc1c(Cl)c(Cl)c(Cl)c(Cl)c1Cl`, 0.942 (inactive); with `CCNc1nc(NC(C)CC)nc(OC)n1` (stereo not drawn), 0.961 (inactive).
In the case of `COc1cc(OC)nc(NC(=O)NS(=O)(=O)Nc2ccccc2C(=O)C2CC2)n1`, the “growth AUC” value is 0.807 (inactive).
In the case of `CCCCC(CC)COC(=O)COc1cc(Cl)c(Cl)cc1Cl` (stereo not drawn), the “growth AUC” value is 0.903 (inactive).
As for `CSc1nnc(C(C)(C)C)c(=O)n1/N=C/C(C)C`, the “growth AUC” value is 1.1 (inactive).
Still for that read-out and setting: with `CC[N+](CC)(CC(=O)Nc1c(C)cccc1C)Cc1ccccc1.O=C([O-])c1ccccc1` the figure was 1.14 (inactive); with `CCCCOCCOCCOCc1cc2c(cc1CCC)OCO2`, 0.84 (inactive); with `CC(C)N(C(=O)CS(=O)(=O)[O-])c1ccc(F)cc1.[Na+]`, 1.02 (inactive).
Turning to `CN(C)C(=O)Nc1ccc(Oc2ccc(Cl)cc2)cc1`, the “growth AUC” value is 1.24 (inactive).
`[S]`: the “growth AUC” value was 1.04 (inactive).
Turning to `COC(=O)c1csc(C)c1S(=O)(=O)NC(=O)n1nc(OC)n(C)c1=O`, the “growth AUC” value is 1.11 (inactive).
For `COc1c(Cl)ccc(Cl)c1C(=O)O`, the “growth AUC” value is 0.912 (inactive).
